# PubChem BioAssay (Tox21)
# Inconclusive results are not listed. Calls of active or inactive are those of the source. Unless noted, calls come from the whole dose curve; as a rule, active = well fitted curve in the direction sought with a large enough effect in the repeat runs; inconclusive = weak or mixed curves; inactive = no such curve, though single readings can be large; an effect the other way counts as inactive or inconclusive.
# Test: qHTS assay to identify small molecule phospholipidosis (PLD) inducers (AID 1259344; active = well fitted curve in the direction sought with a large enough effect; an effect the other way counts as inactive or inconclusive)
# Conditions: HepG2 phospholipidosis, LipidTOX Red imaging, 24 h; series mostly up to 38.3 µM; PLD induction: at the top concentration
# In short: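 Phospholipid accumulation was scored by imaging: fixed, Hoechst-counterstained HepG2 cells stained with LipidTOX Red after 24 h compound exposure at 37 C. Read-outs were pit count and pit intensity per well or per cell, with amiodarone and DMSO controls.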
# % is set by controls: 0 for no effect and ±100 for the full control effect.
Structure (SMILES),Potency,PLD induction
CC(=O)OCC(=O)NCCCOc1cccc(CN2CCCCC2)c1,inactive,–
C/C=C(/C(=C/C)c1ccc(O)cc1)c1ccc(O)cc1,–,0.628% [at 15.5 µM] (inactive)
CN(C)CCN1C(=O)c2ccccc2N(C)c2ccccc21,–,-0.448% (inactive)
NC1[C@H]2CN(c3nc4c(cc3F)c(=O)c(C(=O)O)cn4-c3ccc(F)cc3F)C[C@@H]12 (stereo partly specified),–,0.97% (inactive)
COC(=O)C1=C(C)NC(C)=C(C(=O)O[C@@H]2CCCN(Cc3ccccc3)C2)[C@@H]1c1cccc([N+](=O)[O-])c1,–,-2.5% (inactive)
C[C@@H]1CC(=O)NN=C1c1ccc(NN=C(C#N)C#N)cc1,–,-1.2% (inactive)
C[C@@H](O)[C@H]1C(=O)N2C(C(=O)O)=C([C@H]3CCCO3)S[C@H]12,–,-0.0539% (inactive)
O=C(Cn1ccnc1[N+](=O)[O-])NCCO,–,0.0884% (inactive)
O=C(/C=C/c1ccc(O)c(O)c1)O[C@@H]1C[C@@](OC(=O)/C=C/c2ccc(O)c(O)c2)(C(=O)O)C[C@@H](O)[C@@H]1O,–,0.0852% (inactive)
O=C1c2ccccc2C(=O)C1c1ccc(Br)cc1,–,-0.18% (inactive)
Clc1ccc(Nc2nnc(Cc3ccncc3)c3ccccc23)cc1,–,2% (inactive)
OC(CCN1CCCC1)(c1ccccc1)C1CCCCC1 (stereo unspecified),–,4.38% [at 15.5 µM] (inactive)
CCn1cc(C(=O)O)c(=O)c2cc(F)c(N3CCNCC3)cc21,inactive,–
CCOc1ccccc1O[C@H](c1ccccc1)[C@H]1CNCCO1,–,5.31% (inactive)
CCN(CC)CCNC(=O)COc1ccc(OC)cc1,–,0.2% (inactive)
C=CCc1ccccc1OCC(O)CNC(C)C (stereo unspecified),–,2.56% (inactive)
CCOC(=O)[C@H](CCc1ccccc1)N[C@@H](C)C(=O)N(CC(=O)O)C1Cc2ccccc2C1,–,5.12% (inactive)
C[C@H]1c2cccc(O)c2C(O)=C2C(=O)[C@]3(O)C(O)=C(C(N)=O)C(=O)[C@@H](N(C)C)[C@@H]3[C@@H](O)[C@@H]21,–,-0.353% (inactive)

# Test: qHTS assay to identify small molecule HDAC inhibitors (AID 1259364); note: potency is the fitted concentration of half-maximal effect;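 note: wild-type HCT-116 cells with endogenous class I/II HDAC activity; nearly all actives have a fitted effect of over 45% in size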; for activity change, negative = inhibition: top concentration of the series differs between compounds
# Conditions: HCT-116 HDAC-Glo I/II luminescence, 2 h; series mostly up to 92.4 µM; activity change, negative = inhibition: at the top concentration
# In short: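 After a 2 hr compound incubation (37C, 5% CO2), HCT-116 cells seeded at 1,500/well the day before received HDAC-Glo reagent; signal read as luminescence after 30 min at room temperature.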
Structure (SMILES),"activity change, negative = inhibition",Potency
O=C=Nc1cccc(C(F)(F)F)c1,-10% (inactive),–
CCCCCCCC/C=C\CCCCCCCCCCCC(=O)O,-3.78% (inactive),–
CC(=O)OCC(=O)NCCCOc1cccc(CN2CCCCC2)c1,7.58% [at 42.5 µM] (inactive),–
O=C1Cc2cc(Cl)ccc2N1,0.516% [at 42.5 µM] (inactive),–
C/C=C(/C(=C/C)c1ccc(O)cc1)c1ccc(O)cc1,-0.988% [at 42.5 µM] (inactive),–
Cc1cc(O)c(C)c(C)c1O,1.05% [at 42.5 µM] (inactive),–
C/C=C/C=C/C=O,1.9% (inactive),–
CN(C)CCN1C(=O)c2ccccc2N(C)c2ccccc21,1.68% [at 42.5 µM] (inactive),–
CCCCCCC(C)(C)C(=O)O,6.02% (inactive),–
C=C1C[C@@]23CC[C@H]4[C@@](C)(CCC[C@@]4(C)C(=O)O[C@@H]4O[C@H](CO)[C@@H](O)[C@H](O)[C@H]4O)[C@@H]2CC[C@]1(O[C@@H]1O[C@H](CO)[C@@H](O)[C@H](O[C@@H]2O[C@H](CO)[C@@H](O)[C@H](O)[C@H]2O)[C@H]1O[C@@H]1O[C@H](CO)[C@@H](O)[C@H](O)[C@H]1O)C3,-0.248% (inactive),–
NC1[C@H]2CN(c3nc4c(cc3F)c(=O)c(C(=O)O)cn4-c3ccc(F)cc3F)C[C@@H]12 (stereo partly specified),-1.3% [at 42.5 µM] (inactive),–
COC(=O)C1=C(C)NC(C)=C(C(=O)O[C@@H]2CCCN(Cc3ccccc3)C2)[C@@H]1c1cccc([N+](=O)[O-])c1,0.712% [at 42.5 µM] (inactive),–
O=C(/C=C/c1ccccc1)OCCc1ccccc1,–,30.6 µM (active)
C[C@@H](O)[C@H]1C(=O)N2C(C(=O)O)=C([C@H]3CCCO3)S[C@H]12,1.7% [at 42.5 µM] (inactive),–
O=C(Cn1ccnc1[N+](=O)[O-])NCCO,0.591% [at 42.5 µM] (inactive),–
O=C(/C=C/c1ccc(O)c(O)c1)O[C@@H]1C[C@@](OC(=O)/C=C/c2ccc(O)c(O)c2)(C(=O)O)C[C@@H](O)[C@@H]1O,-3.18% [at 42.5 µM] (inactive),–
O=C1c2ccccc2C(=O)C1c1ccc(Br)cc1,–,18.8 µM (active)
Clc1ccc(Nc2nnc(Cc3ccncc3)c3ccccc23)cc1,0.663% [at 42.5 µM] (inactive),–
OC(CCN1CCCC1)(c1ccccc1)C1CCCCC1 (stereo unspecified),8.99% [at 42.5 µM] (inactive),–

Structure (SMILES),"activity change, negative = inhibition",Potency
CCn1cc(C(=O)O)c(=O)c2cc(F)c(N3CCNCC3)cc21,7.12% [at 42.5 µM] (inactive),–
C=C(C)[C@@H]1CCC2=CCC[C@@H](C)[C@]2(C)C1,-5.6% (inactive),–
C1COC1,6.92% (inactive),–
CC/C=C1/OC(=O)c2ccccc21,-5.38% (inactive),–
CCOc1ccccc1O[C@H](c1ccccc1)[C@H]1CNCCO1,-2.27% [at 42.5 µM] (inactive),–
CCN(CC)CCNC(=O)COc1ccc(OC)cc1,-0.674% [at 42.5 µM] (inactive),–
CS(=O)(=O)c1ccc(-c2cn3ccccc3n2)cc1,–,2.11 µM (active)
NC(=O)c1ccncc1,-3.08% (inactive),–
Cc1cscn1,9.55% (inactive),–
CC1=Nc2ccc3ccccc3c2C1(C)C,0.0966% (inactive),–
CCOc1cccc(-n2cc(C(=O)N3CCN(c4cc(C(=O)O)c5ccccc5c4)CC3)nc2-c2ccc(C)cc2)c1,2.3% (inactive),–
O=C1Cc2ccccc2N1c1c(Cl)cccc1Cl,-11.5% (inactive),–
CCC(=O)OC,-1.64% (inactive),–
C=CCc1ccccc1OCC(O)CNC(C)C (stereo unspecified),7.71% [at 42.5 µM] (inactive),–
OC1(c2ccccc2)CCNCC1,0.992% [at 42.5 µM] (inactive),–
COC(=O)[C@H]1[C@H]2C[C@@H]3c4[nH]c5cc(OC)ccc5c4CCN3C[C@H]2C[C@@H](OC(=O)/C=C/c2ccc(O)c(OC)c2)[C@@H]1OC,5% [at 42.5 µM] (inactive),–
O=C(OC(=O)c1ccccc1)c1ccccc1,-2.28% (inactive),–
CCOC(=O)[C@H](CCc1ccccc1)N[C@@H](C)C(=O)N(CC(=O)O)C1Cc2ccccc2C1,-0.363% [at 42.5 µM] (inactive),–
C[C@H]1c2cccc(O)c2C(O)=C2C(=O)[C@]3(O)C(O)=C(C(N)=O)C(=O)[C@@H](N(C)C)[C@@H]3[C@@H](O)[C@@H]21,3.95% [at 42.5 µM] (inactive),–
